Out of some 39,000 compounds screened, about 1,500 (3.8%) were called active. For the sample, actives were picked, then their nearest neighbours and some compounds at random.

The text below walks through data of the antibiotic and cytotoxicity screens of Wong et al. (2023).

The test system of the experiment is HSkMC (human skeletal muscle cells). The experiment can be described thus: cytotoxicity call (relative viability < 0.9). The conditions noted are these: 10 µM.
With `C[C@H]1CN([C@@H](C)CO)C(=O)c2c(c3ccccc3n2C)-c2ccccc2CO[C@H]1CN(C)C(=O)Nc1cccc(C(F)(F)F)c1`, the cytotoxicity call was “inactive”.
The same measure for `Cc1noc(C)c1S(=O)(=O)N(C)C[C@H]1Oc2ccc(NS(=O)(=O)c3ccccc3)cc2C(=O)N([C@@H](C)CO)C[C@H]1C`: “inactive”; for `CN1C(=O)c2cc(NC(=O)C3CCOCC3)ccc2OC[C@@H]2O[C@H](CC(=O)NCc3ccc4c(c3)OCO4)CC[C@@H]21`: “inactive”; for `COCC(=O)N1CC[C@]2(CC1)CN([C@@H](CO)c1[nH]c3cc(ccc3c12)OC)S(=O)(=O)C`: “inactive”.
The same measure for `COc1ccc2c3c([nH]c2c1)[C@@H](CO)N(C[C@]13CCN(CC1)Cc1nccs1)C(=O)C1CCOCC1`: “inactive”; for `C[C@@H]1CCCCO[C@H](CN(C)C(=O)Nc2ccc(F)cc2)[C@@H](C)CN([C@@H](C)CO)C(=O)c2cc(NC(=O)CCC(F)(F)F)ccc2O1`: “inactive”; for `O=C(C[C@H]1CC[C@H]2[C@@H](COC[C@H](O)CN2C(=O)c2ccccc2)O1)N1CCOCC1`: “inactive”.
In the case of `CCN1CCN(c2ccc(Nc3cc(N(C)C(=O)Nc4c(Cl)c(OC)cc(OC)c4Cl)ncn3)cc2)CC1` it was “active”; in that of `C[C@@H]1CN(C)C(=O)c2cccc(NC(=O)c3ccncc3)c2O[C@H]1CN(C)Cc1ccc(Oc2ccccc2)cc1`, “inactive”.
As for `C[C@H](CO)N1C[C@H](C)[C@@H](CN(C)C(=O)c2cnccn2)Oc2ncc(C#CCC3CCCC3)cc2C1=O`, the cytotoxicity call was “inactive”.
Regarding `Nc1ncn([C@@H]2O[C@H](CO)[C@@H](O)[C@H]2O)c(=O)n1`, the cytotoxicity call is “active”.
For `C[C@@H]1CN([C@H](C)CO)C(=O)Cc2cc(NS(=O)(=O)c3cccs3)ccc2O[C@H]1CN(C)S(=O)(=O)c1cn(C)cn1`, the cytotoxicity call is “inactive”.
The same measure for `C=CCC[C@@H](Cc1ccc(F)cc1)C(=O)OC[C@@H](Cc1c[nH]c2ccccc12)NC(=O)[C@@H](CC=C)CC(=O)N[C@@H](CO)Cc1ccccc1`: “inactive”; for `Cc1ccc(S(=O)(=O)Nc2ccc3c(c2)C(=O)N([C@H](C)CO)C[C@@H](C)[C@@H](CN(C)C(=O)Nc2cccc4ccccc24)O3)cc1`: “inactive”.
In the case of `C[C@H]1CN([C@@H](C)CO)S(=O)(=O)c2ccc(C#Cc3ccncc3)cc2O[C@H]1CN(C)C(=O)Nc1ccc2c(c1)OCO2`, the cytotoxicity call is “inactive”.
In the case of `C[C@H](CO)N1C[C@H](C)[C@@H](CN(C)C(=O)Cc2ccccn2)Oc2cc(-c3cccc(C(=O)N(C)C)c3)ccc2S1(=O)=O` it was “inactive”; in that of `C[C@@H]1CN([C@H](C)CO)C(=O)c2cc(NS(=O)(=O)c3cn(C)cn3)ccc2O[C@@H]1CN(C)Cc1ccncc1`, “inactive”.
The same measure for `C[C@@H]1CCCCO[C@H](CN(C)C(=O)Nc2cccc3ccccc23)[C@H](C)CN([C@H](C)CO)C(=O)c2cc(NS(=O)(=O)c3ccc(Cl)cc3)ccc2O1`: “inactive”.
The same measure for `C[C@@H]1CCCCO[C@H](CN(C)Cc2ccc3c(c2)OCO3)[C@H](C)CN([C@H](C)CO)C(=O)c2cc(NC(=O)Nc3cccc4ccccc34)ccc2O1`: “active”.
On to `Cc1noc(C)c1NC(=O)Nc1ccc2c(c1)C(=O)N([C@@H](C)CO)C[C@H](C)[C@@H](CN(C)Cc1ccc(C(F)(F)F)cc1)O2`, for which the cytotoxicity call was “inactive”.
The same measure for `C[C@@H]1CCCCO[C@@H](CN(C)Cc2ccc3c(c2)OCO3)[C@@H](C)CN([C@H](C)CO)C(=O)c2cc(NS(=O)(=O)c3ccccc3)ccc2O1`: “inactive”; for `C[C@H](CO)N1C[C@H](C)[C@@H](CN(C)C(=O)Cc2ccccc2)Oc2ncc(C#CC3(O)CCCC3)cc2C1=O`: “inactive”; for `COC(=O)[C@H](Cc1ccccc1)N1CC2=C[C@@H](C3CC3)n3c(=O)n(C)c(=O)n3[C@H]2[C@@H]1[C@@H](O)CCn1cc(-c2cccc(/C=C/C(=O)NO)c2)nn1`: “inactive”.
The same measure for `CN(C)C(=O)C[C@H]1CC[C@@H](NC(=O)C2CCOCC2)[C@H](CO)O1`: “inactive”.
The same measure for `C=C1C[C@@H]2CC[C@@]34C[C@H]5O[C@H]6[C@@H](O3)[C@H]3O[C@H](CC[C@@H]3O[C@H]6[C@H]5O4)CC(=O)C[C@@H]3[C@@H](OC)[C@@H](C[C@H](O)CN)O[C@H]3C[C@H]3O[C@@H](CC[C@@H]1O2)C[C@@H](C)C3=C`: “active”.
On to `CN(C)C(=O)C[C@H]1C=C[C@@H](NC(=O)C2CC2)[C@@H](CO)O1`, for which the cytotoxicity call is “inactive”.
The same measure for `CC(C)NC(=O)N(C)C[C@@H]1OCCCC[C@@H](C)Oc2ccc(NC(=O)Nc3ccc(C(F)(F)F)cc3)cc2C(=O)N([C@@H](C)CO)C[C@H]1C`: “inactive”; for `C[C@@H]1CN([C@@H](C)CO)C(=O)c2cc(NS(=O)(=O)c3cn(C)cn3)ccc2O[C@@H]1CN(C)C(=O)Nc1ccc(F)cc1`: “inactive”; for `Cc1noc(C)c1NC(=O)Nc1ccc2c(c1)C(=O)N([C@H](C)CO)C[C@H](C)[C@H](CN(C)Cc1ccc(C(F)(F)F)cc1)OCCCC[C@H](C)O2`: “inactive”.
For the compound `COc1ccc(S(=O)(=O)Nc2ccc3c(c2)C(=O)N([C@H](C)CO)C[C@H](C)[C@@H](CN(C)Cc2ccc(Oc4ccccc4)cc2)O3)cc1`, the cytotoxicity call was “active”.
The same measure for `CC1(C)C=Cc2c(nc3ccccc3c2NCc2ccccc2)C1`: “inactive”; for `Nc1ccn([C@H]2CC[C@@H](CO)O2)c(=O)n1`: “inactive”.
In the case of `CN1CCN(C(=O)C[C@H]2CC[C@@H]3[C@H](COC[C@H](O)CN3C(=O)Nc3ccc4c(c3)OCO4)O2)CC1` it was “inactive”.
The same measure for `O=C(C[C@@H]1CC[C@H]2[C@@H](COC[C@@H](O)CN2S(=O)(=O)c2ccc(Cl)cc2)O1)NCCN1CCCC1`: “inactive”; for `C[C@@H]1CN([C@@H](C)CO)C(=O)c2cc(NC(=O)c3ccncc3)ccc2O[C@@H](C)CCCCO[C@H]1CN(C)C(=O)Nc1ccc2c(c1)OCO2`: “inactive”; for `C[C@@H]1CN([C@@H](C)CO)C(=O)c2cccc(NC(=O)Nc3ccccc3)c2O[C@@H]1CN(C)C(=O)Nc1ccc(C(F)(F)F)cc1`: “inactive”.
For the compound `COc1ccc(CN(C)C[C@H]2OCCCC[C@@H](C)Oc3ccc(NC(=O)Nc4cccc5ccccc45)cc3C(=O)N([C@@H](C)CO)C[C@H]2C)cc1`, the cytotoxicity call is “active”.
As for `C[C@H](CO)N1C[C@H](C)[C@H](CN(C)Cc2ccc(Cl)c(Cl)c2)Oc2ccc(NC(=O)Cc3cn(C)c4ccccc34)cc2C1=O`, the cytotoxicity call is “active”.
`COc1ccc(S(=O)(=O)Nc2ccc3c(c2)C(=O)N([C@@H](C)CO)C[C@@H](C)[C@H](CN(C)C(=O)NC(C)C)O3)cc1`: the cytotoxicity call was “inactive”.
The same measure for `Cc1ccc(S(=O)(=O)N(C)C[C@H]2Oc3ccc(NC(=O)Nc4ccc(C(F)(F)F)cc4)cc3C(=O)N([C@@H](C)CO)C[C@@H]2C)cc1`: “inactive”; for `O=C(O)c1ccc(O)c(O)c1O`: “inactive”; for `COc1ccccc1S(=O)(=O)N1C[C@H](O)COC[C@H]2O[C@@H](CC(=O)O)CC[C@@H]21`: “inactive”.
Turning to `C[C@@H]1CN([C@H](C)CO)C(=O)Cc2cc(NC(=O)Nc3ccc(C(F)(F)F)cc3)ccc2O[C@@H]1CN(C)Cc1ccc(C(=O)O)cc1`, the cytotoxicity call was “inactive”.
The same measure for `NC(=O)C1CCCN1C(=O)C(Cc1c[nH]cn1)NC(=O)C1CCC(=O)N1` (stereo not given): “inactive”; for `COc1ccc(S(=O)(=O)N(C)C[C@H]2OCCCC[C@@H](C)Oc3ccc(NC(=O)Nc4ccc(C(F)(F)F)cc4)cc3C(=O)N([C@@H](C)CO)C[C@H]2C)cc1`: “active”.
In the case of `O=C(C[C@@H]1C[C@@H]2c3cc(NC(=O)Cc4ccncc4)ccc3O[C@@H]2[C@@H](CO)O1)NCc1cccc(F)c1` it was “inactive”; in that of `C[C@H]1CN([C@@H](C)CO)C(=O)Cc2cc(NC(=O)Cc3ccccc3)ccc2O[C@@H]1CN(C)Cc1ccc(Cl)c(Cl)c1`, “inactive”; in that of `C[C@H](CO)N1C[C@H](C)[C@@H](CN(C)CC2CC2)OCCCC[C@H](C)Oc2ccc(NC(=O)Nc3cccc4ccccc34)cc2C1=O`, “inactive”.
In the case of `COc1cc2ncnc(Oc3cccc(NC(=O)Nc4cc(C(C)(C)C(F)(F)F)on4)c3)c2cc1OC` it was “inactive”; in that of `CCOC(=O)c1ccc(NC(=S)N[C@@H](NC(=O)c2ccc(Br)cc2)C(Cl)(Cl)Cl)cc1`, “active”; in that of `CCc1nc2ccc(C(=O)Nc3cccc(OCC(=O)N(C)C)c3)cn2c1N(C)Cc1cc2ccccc2s1`, “inactive”.
Regarding `C[C@H](CO)N1C[C@H](C)[C@@H](CN(C)Cc2ccc(C(F)(F)F)cc2)Oc2ccc(NC(=O)Cn3cnnn3)cc2CC1=O`, the cytotoxicity call is “inactive”.
For `COc1cccc(NC(=O)N(C)C[C@H]2Oc3cc(C#Cc4ccncc4)ccc3S(=O)(=O)N([C@@H](C)CO)C[C@@H]2C)c1`, the cytotoxicity call is “active”.
The same measure for `CO[C@H]1CN(C)C(=O)c2ccc(NS(=O)(=O)CC(F)(F)F)cc2OC[C@H](C)N(C(=O)NC(C)C)C[C@H]1C`: “inactive”; for `Cc1n[nH]c(NCc2ccco2)nc1=O`: “inactive”.
In the case of `Cc1noc(C)c1NC(=O)N(C)C[C@H]1Oc2ncc(C#CCN(C)C)cc2C(=O)N([C@H](C)CO)C[C@H]1C` it was “inactive”.
The same measure for `C[C@@H]1CCCCO[C@H](CN(C)C(=O)c2ccccc2)[C@@H](C)CN([C@@H](C)CO)C(=O)c2cc(NC(=O)Nc3ccc(F)cc3)ccc2O1`: “inactive”.
For the compound `C[C@]12CC[C@@H]3[C@]4(C=C[C@@]5(C=C4C(=O)c4cc6ccccc6s4)C[C@@H](O)CC[C@]35C)[C@@H]1CC[C@@]2(O)CN1CCC(n2c(=O)[nH]c3ccccc32)CC1`, the cytotoxicity call was “inactive”.
On to `CC(C)=CCc1c2c(c3occ(-c4ccc(O)c(O)c4)c(=O)c3c1O)C=CC(C)(C)O2`, for which the cytotoxicity call is “active”.
For the compound `CC(C)(O)c1ccccc1CC[C@@H](SCC1(CC(=O)O)CC1)c1cccc(/C=C/c2ccc3ccc(Cl)cc3n2)c1`, the cytotoxicity call is “active”.
The same measure for `Cc1ccsc1[C@@H](O)CN`: “inactive”; for `C[C@H](CO)N1C[C@H](C)[C@H](CN(C)Cc2ccc(C(=O)O)cc2)OCCCC[C@H](C)Oc2ccc(NC(=O)C3CCCCC3)cc2C1=O`: “inactive”; for `C[C@@H]1CN([C@@H](C)CO)C(=O)c2cccc(NS(=O)(=O)c3cn(C)cn3)c2O[C@H]1CN(C)S(=O)(=O)c1cccs1`: “inactive”.
In the case of `COc1ccc(S(=O)(=O)Nc2ccc3c(c2)CC(=O)N([C@H](C)CO)C[C@H](C)[C@@H](CN(C)Cc2ccc(Oc4ccccc4)cc2)O3)cc1` it was “inactive”.
In the case of `C[C@H](CO)N1C[C@H](C)[C@H](CN(C)C(=O)c2ccc(N3CCN(C)CC3)cc2)OCc2cn(nn2)CCCC1=O` it was “inactive”.
